The results in this text go back to a collection of fitness landscapes (doi:10.1126/science.1257360).

To fix the notation:
B1: PhoQ; a variant is named by its letters at X, in order, P23837 (parent)
chain: MKKLLRLFFPLSLRVRFLLATAAVVLVLSLAYGMVALIGYSVSFDKTTFRLLRGESNLFYTLAKWENNKLHVELPENIDKQSPTMTLIYDENGQLLWAQRDVPWLMKMIQPDWLKSNGFHEIEADVNDTSLLLSGDHSIQQQLQEVREDDDDAEMTHSVAVNVYPATSRMPKLTIVVVDTIPVELKSSYMVWSWFIYVLSANLLLVIPLLWVAAWWSLRPIEALAKEVRELEEHNRELLNPATTRELTSLVRNLNRLLKSERERYDKYRTTLTDLTHSLKTPLXXLQXXLRSLRSEKMSVSDAEPVMLEQISRISQQIGYYLHRASMRGGTLLSRELHPVAPLLDNLTSALNKVYQRKGVNISLDISPEISFVGEQNDFVEVMGNVLDNACKYCLEFVEISARQTDEHLYIVVEDDGPGIPLSKREVIFDRGQRVDTLRPGQGVGLAVAREITEQYEGKIVAGESMLGGARMEVIFGRQHSAPKDE

The full ranking holds about 140,000 sequences; the median of “enrichment ratio after two sorts for PhoP signalling” is about 0, and the highest 2% start at about 11. Shown is part of a subset that was picked to be rich in the highest values.

In the assay the parent is B1. The experiment in a line: enrichment ratio after two sorts for PhoP signalling (ratio (wild type AVST 3.29)); higher = more functional. Particulars: with PhoP (E. coli).
MAIR: the enrichment ratio is at most 0.25.
Next, TWDF: at most 0.25; QNMP: at most 0.25; QKNG: at most 0.25.
Regarding VWKN, the enrichment ratio was at most 0.25.
For the variant TWHE, the enrichment ratio was at most 0.25.
Take ANAW: the enrichment ratio was at most 0.25.
Turning to EGLC, the enrichment ratio was at most 0.25.
In the case of AGIV, the enrichment ratio is 14.4.
Take AIIV: the enrichment ratio came out at 3.98.
ANYR: the enrichment ratio is at most 0.25.
Next, LNSI: at most 0.25; ADYV: at most 0.25.
Regarding AGWV, the enrichment ratio was at most 0.25.
Consider ANSI, for which the enrichment ratio is 18.
Consider ADNS, for which the enrichment ratio was at most 0.25.
As for GNSI, the enrichment ratio is 4.37.
In the case of ADIV, the enrichment ratio came to 12.5.
For ANNS the value was 12.9; for AGIS, 2.92.
Take EFTF: the enrichment ratio is at most 0.25.
Turning to GVQP, the enrichment ratio was at most 0.25.
On to PEHG, for which the enrichment ratio is at most 0.25.
With WTQP, the enrichment ratio was at most 0.25.
For the variant TWFQ, the enrichment ratio is at most 0.25.
For QNLY the value was at most 0.25.
For KERI, the enrichment ratio was at most 0.25.
For KAIG the value was at most 0.25; for RCHM, at most 0.25.
Consider ANIV, for which the enrichment ratio worked out at 13.7.
With ANHN, the enrichment ratio is at most 0.25.
Consider ANIS, for which the enrichment ratio is 4.66.
Consider HKAP, for which the enrichment ratio is at most 0.25.
For SKLF the value was 11; for SKLM, 16.3; for SKLA, 8.7.
Regarding SKVA, the enrichment ratio is 1.14.
As to SKVM, the enrichment ratio stood at 19.7.
With NDKA, the enrichment ratio was at most 0.25.
Next, ITMN: at most 0.25; VVYG: at most 0.25; VHNY: at most 0.25.
As to HMES, the enrichment ratio was at most 0.25.
Consider SPTM, for which the enrichment ratio was at most 0.25.
For RGTM, the enrichment ratio was at most 0.25.
As for AGTS, the enrichment ratio is 7.67.
As to KSTM, the enrichment ratio is at most 0.25.
With AGTM, the enrichment ratio stood at 16.2.
Take TVNM: the enrichment ratio was found to be 13.5.
For YWTM, the enrichment ratio is at most 0.25.
As for TVTM, the enrichment ratio was found to be 16.6.
Regarding GGTM, the enrichment ratio is 1.63.
For SPNM the value was at most 0.25; for TGTM, 15; for FVNM, at most 0.25.
For the variant DANA, the enrichment ratio is at most 0.25.
As to MGIR, the enrichment ratio is at most 0.25.
Turning to PYLL, the enrichment ratio was at most 0.25.
As for VWQC, the enrichment ratio was at most 0.25.
Consider KPYK, for which the enrichment ratio is at most 0.25.
Next, NMSK: at most 0.25.
As to GWYP, the enrichment ratio is at most 0.25.
Next, NKWL: at most 0.25; YWTA: at most 0.25.
NAGY: the enrichment ratio was at most 0.25.
Consider TAYI, for which the enrichment ratio came out at 10.2.
For TAGY the value was 34.1; for TAAY, 15.7.
Consider TAPY, for which the enrichment ratio was at most 0.25.
In the case of KAGY, the enrichment ratio is at most 0.25.
Consider NVMG, for which the enrichment ratio was at most 0.25.
As to SYKQ, the enrichment ratio was at most 0.25.
As to DDMM, the enrichment ratio was at most 0.25.
Regarding FLYG, the enrichment ratio is at most 0.25.
In the case of YCDY, the enrichment ratio was at most 0.25.
For PSFY, the enrichment ratio is at most 0.25.
As to WEWY, the enrichment ratio is at most 0.25.
For VFIN, the enrichment ratio was at most 0.25.
For YVGY, the enrichment ratio was at most 0.25.
For HIQN, the enrichment ratio is at most 0.25.
Regarding MNQN, the enrichment ratio is at most 0.25.
Next, MNWN: 15.4; MNWG: 15.6; MNWI: 6.11.
In the case of MNHG, the enrichment ratio is at most 0.25.
Turning to MNWE, the enrichment ratio worked out at 17.9.
As to TNWE, the enrichment ratio was at most 0.25.
MNIE: the enrichment ratio is at most 0.25.
Turning to MNVG, the enrichment ratio is at most 0.25.
Consider TSGQ, for which the enrichment ratio is 7.96.
With PQQF, the enrichment ratio is at most 0.25.
WRDC: the enrichment ratio was at most 0.25.
For KALM the value was at most 0.25; for YELS, 14.9; for TALM, 15.3.
For YEWI, the enrichment ratio is at most 0.25.
In the case of YELA, the enrichment ratio is at most 0.25.
Consider WALM, for which the enrichment ratio stood at 6.02.
Turning to HALM, the enrichment ratio turned out to be 14.3.
As for HPLM, the enrichment ratio was at most 0.25.
In the case of YILM, the enrichment ratio amounted to 12.1.
With QPLM, the enrichment ratio was at most 0.25.
For HYLM the value was at most 0.25; for YIGM, 0.38; for SGGE, at most 0.25.
On to MSWN, for which the enrichment ratio worked out at 8.63.
TQHK: the enrichment ratio is at most 0.25.
As for KKLF, the enrichment ratio was at most 0.25.
Next, HYYY: at most 0.25.
Next, VMNW: at most 0.25.
On to NFPM, for which the enrichment ratio is at most 0.25.
Take MDYM: the enrichment ratio was at most 0.25.
For TGWM, the enrichment ratio came out at 0.965.
Turning to FLTQ, the enrichment ratio was at most 0.25.
As to HCKA, the enrichment ratio is at most 0.25.
Take FSYE: the enrichment ratio is at most 0.25.
As for VLLM, the enrichment ratio was 0.26.
Next, PKLM: at most 0.25.
Turning to VILM, the enrichment ratio is 1.31.
Next, WKLM: at most 0.25.
For AALM, the enrichment ratio is 14.8.
Consider YWLM, for which the enrichment ratio was at most 0.25.
Next, NALM: 5.51; AKLM: 12.4.
Consider VALM, for which the enrichment ratio was found to be 16.8.
With YALM, the enrichment ratio came out at 12.7.
On to RGGT, for which the enrichment ratio is at most 0.25.
Turning to TCHA, the enrichment ratio is at most 0.25.
For ESLN the value was at most 0.25; for AYSD, at most 0.25; for WYCA, at most 0.25.
Turning to QFWH, the enrichment ratio was at most 0.25.
Consider FYES, for which the enrichment ratio was at most 0.25.
Take YMRA: the enrichment ratio is at most 0.25.
As to QDSF, the enrichment ratio is at most 0.25.
SHGM: the enrichment ratio was at most 0.25.
Next, AHLM: 12.1; SHLM: 19.3; ANLM: 13.3.
For WNLM the value was at most 0.25.
With SHLA, the enrichment ratio came out at 3.56.
For the variant YHLM, the enrichment ratio is 0.877.
For the variant AYLM, the enrichment ratio was at most 0.25.
Next, YELF: 0.264.
Regarding AILM, the enrichment ratio stood at 5.76.
Consider FTLM, for which the enrichment ratio turned out to be 8.49.
For YELM the value was 13.8.
Consider ATSH, for which the enrichment ratio stood at 10.6.
RYPH: the enrichment ratio was at most 0.25.
Next, VVLY: at most 0.25; VSDV: at most 0.25.
As to FWLQ, the enrichment ratio is at most 0.25.
Turning to ISFK, the enrichment ratio is at most 0.25.
As to HFQN, the enrichment ratio was at most 0.25.
For SRTQ the value was at most 0.25; for APLM, at most 0.25.
Regarding THLM, the enrichment ratio was found to be 12.3.
Regarding ADLM, the enrichment ratio stood at 12.7.
As to HKLM, the enrichment ratio was at most 0.25.
For NHLM, the enrichment ratio was at most 0.25.
VHLM: the enrichment ratio is at most 0.25.
For TKLM the value was 21.3.
For AQLM the value was 19.4; for IQLM, 3.4.
On to FDLM, for which the enrichment ratio is at most 0.25.
For KKLM the value was at most 0.25; for FHFT, at most 0.25; for HCCR, at most 0.25.
Next, PGAV: at most 0.25; DVEF: at most 0.25.
For the variant FMQW, the enrichment ratio is at most 0.25.
On to QFLI, for which the enrichment ratio is at most 0.25.
For NSRM, the enrichment ratio was at most 0.25.
As for RLVV, the enrichment ratio is at most 0.25.
Take YTNN: the enrichment ratio was at most 0.25.
As to ITNN, the enrichment ratio was at most 0.25.
Consider TTNN, for which the enrichment ratio stood at 17.8.
As to TNMN, the enrichment ratio is at most 0.25.
Consider TNQN, for which the enrichment ratio came to 16.8.
For TNEN the value was at most 0.25; for KCNN, at most 0.25; for TWNN, 0.76.
PVNN: the enrichment ratio was at most 0.25.
TNNN: the enrichment ratio turned out to be 14.7.
Next, TVNN: 12.7; SPNN: at most 0.25; MDAD: at most 0.25.
For QRKY, the enrichment ratio is at most 0.25.
Regarding NDMN, the enrichment ratio is at most 0.25.
For the variant EKIL, the enrichment ratio is at most 0.25.
With PHCG, the enrichment ratio was at most 0.25.
For SNES, the enrichment ratio was at most 0.25.
Next, IPVP: at most 0.25; MNQH: at most 0.25.
As to FDNN, the enrichment ratio is at most 0.25.
Turning to LTNN, the enrichment ratio is at most 0.25.
In the case of TDNN, the enrichment ratio was 33.6.
For TNKH, the enrichment ratio is at most 0.25.
Next, TNQH: 15.
